Bioassay records (PubChem)
DT40 TDP1 CPT – DT40-hTDP1 cell growth loss with CPT; chicken DT40 Tdp1-/-;hTDP1 cells + 20 nM CPT, ATP luminescence, 48 h; Potency, µM (doses to about 46.2 µM), hits mostly inhibitors; 420,000 compounds, 12% hits; AID 686979; further: nearly all actives have a fitted effect of over 55% in size
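Chicken DT40 Tdp1-/- cells stably complemented with human TDP1 were seeded at 400 cells/well in medium containing 20 nM camptothecin, exposed to pin-transferred compounds, and grown at 37 °C for at least 48 hr. Viability was read as ATP luminescence.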
TDP1 block – blocks human tyrosyl-DNA phosphodiesterase 1. Q9NUW8. recombinant TDP1, AlphaScreen DNA substrate cleavage. Potency, µM (doses to about 130 µM), usual class: inhibitors. 350,000 compounds, 0.28% hits. AID 485290; further: nearly all actives have a fitted effect of over 40% in size
Target sequence (Q9NUW8 whole entry, looked up): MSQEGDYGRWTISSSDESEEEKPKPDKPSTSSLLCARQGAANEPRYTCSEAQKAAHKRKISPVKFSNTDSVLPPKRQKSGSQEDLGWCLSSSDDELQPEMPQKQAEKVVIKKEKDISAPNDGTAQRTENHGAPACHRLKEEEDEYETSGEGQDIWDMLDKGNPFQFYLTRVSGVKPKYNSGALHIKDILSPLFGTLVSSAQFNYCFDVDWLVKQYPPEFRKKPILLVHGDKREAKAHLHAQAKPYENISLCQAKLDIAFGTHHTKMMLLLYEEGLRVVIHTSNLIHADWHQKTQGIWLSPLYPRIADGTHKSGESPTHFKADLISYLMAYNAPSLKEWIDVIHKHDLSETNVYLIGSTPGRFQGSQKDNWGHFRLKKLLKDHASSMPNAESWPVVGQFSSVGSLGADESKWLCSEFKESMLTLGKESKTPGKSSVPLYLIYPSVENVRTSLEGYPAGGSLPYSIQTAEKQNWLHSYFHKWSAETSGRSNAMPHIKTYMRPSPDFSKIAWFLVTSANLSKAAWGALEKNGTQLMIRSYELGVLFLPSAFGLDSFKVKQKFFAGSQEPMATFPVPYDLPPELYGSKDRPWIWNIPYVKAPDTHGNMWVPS
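Tdp1 1 nM final; 15 min RT w/ cpd; substrate 15 nM, 5 min; beads 10 ug/ml, 10 min; AlphaScreen read. Neg ctrl: no enzyme.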
ClpP mod – qHTS Assay for Activators of ClpP; AID 651965, 2013; purified B. subtilis ClpP, FRET peptide cleavage, 20 min; Potency, µM (doses to about 57.5 µM); ATP-dependent Clp protease proteolytic subunit (Bacillus subtilis (strain 168)), P80244; 340,000 compounds, 1.9% hits; active means well fitted falling curve with a large enough effect; inconclusive means small, poorly fitted or top-dose-only effect; inactive means no such curve, though single readings can be large or run the other way; further: the source files actives as falling curves though it sought activators and does not explain the sign; nearly all actives have a fitted effect of over 65% in size
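ClpP 10 microg/mL final, pH 8 Tris/KCl buffer with BSA, glycerol, Tween-20; compound pinned in; FRET-FV substrate; RT 20 min; Ex320/Em430; ΔFRET vs ADEP 5.8 microM, DMSO, no enzyme.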
TDP1 cell noCPT – qHTS for Inhibitors of human tyrosyl-DNA phosphodiesterase 1 (TDP1): qHTS in cells in absence of CPT | DT40 Tdp1-/- hTDP1 cells, no CPT, ATP luminescence, 48 h | Potency, µM (series often up to 46.2 µM), hits mostly inhibitors | 420,000 compounds, 15% hits; further: nearly all actives have a fitted effect of over 55% in size
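Growth kinetics read by CellTiter-Glo luminescence after ≥48 hr at 37 °C. Cells: DT40 Tdp1-/- stably carrying human TDP1, 400 per well, compound exposure in the absence of CPT (DMSO vehicle).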
Of the large screens only hits and unclear results are named; the others gave an inactive call. Hits are enriched below; roughly 17% of the tested compounds scored in any of these assays. Unless noted, the call rests on the fitted dose curve; in most records, active means well fitted curve in the direction sought with a large enough effect; inconclusive means small, poorly fitted or top-dose-only effect, or another doubt; inactive means no such curve, though single readings can be large; an effect the other way counts as inactive or inconclusive.

CCCCC1(Cc2cccc([N+](=O)[O-])c2)C(=O)N(c2ccccc2)N(c2ccccc2)C1=O	DT40 TDP1 CPT inconclusive, TDP1 cell noCPT inconclusive
OC[C@@H]1CN(Cc2cccc(C(F)(F)F)c2)C[C@H](n2cnc3c(NCc4ccc(F)cc4)ncnc32)O1	DT40 TDP1 CPT 18µM, TDP1 cell noCPT 9.2µM (no result: TDP1 block)
Cc1ccc(C(=O)CCC(=O)OCC(=O)N(CC(C)C)c2c(N)n(Cc3ccccc3)c(=O)[nH]c2=O)cc1	none (no result: TDP1 block)
CCCN(CCC)C(=O)CSc1nc2n[nH]c(C)c2c(=N)n1-c1ccc(OCC)cc1	DT40 TDP1 CPT inconclusive, TDP1 cell noCPT inconclusive
CN(C[C@H](CC1CCCCC1)N(C[C@H](Cc1ccccc1)N(CCc1ccccc1)N=O)N=O)N=O	DT40 TDP1 CPT 18µM, TDP1 cell noCPT 16µM
Cc1ccc(NC(=O)c2ccc(F)cc2)cc1S(=O)(=O)N1CCCCCC1	DT40 TDP1 CPT inconclusive (no result: ClpP mod)
CCOC(=O)Nc1ccc2nc3n(c(=O)c2c1)CCCCC3	DT40 TDP1 CPT inconclusive
Cc1ccc(NC(=O)c2cc(S(=O)(=O)N3CCC4(CC3)OCCO4)ccc2F)cc1Cl	DT40 TDP1 CPT 8.2µM, TDP1 cell noCPT 15µM
Cn1cc(C(=O)NCc2ccccc2)c(=O)c2cc(S(=O)(=O)N3CCOCC3)ccc21	none
Cc1cc(NS(=O)(=O)c2ccc(NC(=O)COc3ccc(Br)cc3)cc2)nc(C)n1	DT40 TDP1 CPT 14.6µM, TDP1 cell noCPT inconclusive
COCC(C)n1c(-c2ccc3c(c2)NC(=O)CO3)csc1=Nc1ccc(OC(F)F)cc1 (centres undefined)	DT40 TDP1 CPT 5.2µM, TDP1 cell noCPT 6.5µM
CCN(CC)S(=O)(=O)c1cc(NC(=O)Cc2ccc(S(=O)(=O)N3CCOCC3)s2)ccc1Cl	DT40 TDP1 CPT 20.6µM, TDP1 cell noCPT 13µM (no result: TDP1 block)
COc1ccc(/C=N/NC(=O)c2[nH]nc3c2CCc2ccccc2-3)cc1OC	DT40 TDP1 CPT 6.5µM, TDP1 cell noCPT 2.6µM
COc1ccccc1CNS(=O)(=O)c1ccc2c(c1)NC(=O)CO2	none
COc1ccc(-c2cc(C3CC3)nc(SCC(=O)c3cccs3)c2C#N)cc1	DT40 TDP1 CPT inconclusive, TDP1 cell noCPT 11.6µM
CCCN(CCC)C(=O)Nc1cc(Cl)ccc1OC	DT40 TDP1 CPT inconclusive, TDP1 cell noCPT inconclusive
Cc1cccc(OCCC(=O)Nc2ccc(C)c(S(=O)(=O)N3CCCCC3)c2)c1	DT40 TDP1 CPT inconclusive, TDP1 cell noCPT 21µM
COc1ccc(N2CCN(C(=O)C3CCCN(S(=O)(=O)c4cccc5cccnc45)C3)CC2)cc1 (centres undefined)	DT40 TDP1 CPT 16µM, TDP1 cell noCPT inconclusive
COc1cc(CN2CCOc3ccc(CN4CCC(Oc5cccnc5)CC4)cc3C2)ccc1F	DT40 TDP1 CPT inconclusive, TDP1 cell noCPT 21µM (no result: TDP1 block, ClpP mod)
CCOC(=O)c1ccc(NC(=O)c2nc[nH]c2C(=O)NCCCNC(=O)c2[nH]cnc2C(=O)Nc2ccc(C(=O)OCC)cc2)cc1	none
O=C(CN1c2cccc3cccc(c23)S1(=O)=O)Nc1ccccc1Br	none
CC(=O)c1ccc(-c2c(C)cc3oc(=O)cc(-c4ccccc4)c3c2C)cc1	DT40 TDP1 CPT 18µM, TDP1 cell noCPT 23µM
CCn1ccc2cc(S(=O)(=O)N3CCCN(C(=O)Nc4cccc(Cl)c4)CC3)ccc21	none (no result: DT40 TDP1 CPT, TDP1 cell noCPT)
CC1Sc2ccc(S(=O)(=O)N3CCC(C(=O)NCCc4ccccc4)CC3)cc2NC1=O (centres undefined)	DT40 TDP1 CPT inconclusive, TDP1 cell noCPT inconclusive
COc1cccc(OCc2nc3ccccc3n2CCOc2ccccc2C)c1	DT40 TDP1 CPT inconclusive, TDP1 cell noCPT inconclusive
O=C(Nc1cccc(C(F)(F)F)c1)c1csc([C@H]2C[C@H](O)[C@@H](CO)O2)n1	DT40 TDP1 CPT inconclusive, TDP1 cell noCPT inconclusive (no result: TDP1 block)
Cc1ccc(CNC(=O)C2CC3Cn4c(nc5cc6ccccc6cc54)C3N2C)o1 (centres undefined)	DT40 TDP1 CPT 18µM, TDP1 cell noCPT inconclusive
O=C(NCc1ccccc1)c1ccc(S(=O)(=O)NCc2ccco2)cc1	none (no result: ClpP mod)
Cc1ccc(-c2nc3ccccn3c2C=O)cc1	DT40 TDP1 CPT inconclusive, TDP1 cell noCPT inconclusive
Cc1noc2ncnc(Oc3cc(Cl)ccc3Cl)c12	none
Cn1cc(C(=O)NCCc2ccc(Cl)cc2)c(=O)c2cc(S(=O)(=O)N3CCOCC3)ccc21	none
O=C(CCC(=O)Nc1cccc(C(F)(F)F)c1)NCC1CCCO1 (centres undefined)	none (no result: TDP1 block, ClpP mod)
Cc1cc([N+](=O)[O-])ccc1NC(=O)Nc1ccc(F)cc1F	DT40 TDP1 CPT 5.2µM, ClpP mod inconclusive, TDP1 cell noCPT 4.6µM
